High-throughput results: PubChem, National Center for Advancing Translational Sciences (NCATS)
USP1-UAF1 inh: USP1/UAF1 (human) deubiquitinase inhibition. Potency, µM (doses to about 57.1 µM), for the others: at the highest dose activity change, negative = inhibition, hits mostly inhibitors. O94782. recombinant USP1/UAF1, Ub-Rhodamine cleavage fluorescence. AID 743255. 0.23% of 390,000 active; further: on the % scale 0 is the no-effect control and ±100 the full control effect; nearly all actives have a fitted effect of over 60% in size
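High-throughput fluorogenic screen: 1nM USP1/UAF1 complex, Ub-Rho substrate 150nM final, 50mM HEPES pH 7.8 with 0.5mM EDTA, 0.1 mg/ml BSA, 1mM TCEP and 0.01% Tween-20.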
PLK1 PBD inh: PLK1 (human) polo-box domain binding inhibition; 2.8% of 360,000 active; Potency, µM, for the others: max response, negative = inhibition, usual class: inhibitors; Plk1 PBD binding of FITC phosphopeptide, fluorescence polarization; P53350; AID 720504; further: series mostly up to about 57 µM; on the % scale 0 is the no-effect control and ±100 the full control effect; nearly all actives have a fitted effect of over 65% in size
GCN5L2 inh: GCN5L2 (KAT2A) acetyltransferase inhibition | Q92830 | Potency, µM (top dose mostly 58.9 µM), inactives show at the top dose activity change, negative = inhibition, hits mostly inhibitors | 0.21% of 390,000 active | AID 504327 | GCN5L2 HAT assay, ThioGlo1 CoA-SH fluorescence; further: on the % scale 0 is the no-effect control and ±100 the full control effect
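Preincubate 20nM GCN5L2 with compound 15 min, RT → add 50uM ThioGlo1 + 75uM H3(1-25) + 70uM acetyl-CoA → read fluorescence 0 and 20 min. Primary qHTS; fluorescent artifacts likely.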
PTAP TSG101 blk: blocks PTAP/TSG101 interaction to inhibit HIV-1 budding; Q99816; Fluorescence polarization, FITC-PTAP peptide / Tsg101 binding; Potency, µM (highest dose often 115 µM), for inactives: at the highest dose activity change, negative = inhibition, usual class: inhibitors; 340,000 tested, under 10 active; active means well fitted inhibition curve with a large enough effect in the main read-out, with a control signal flat, not every such curve was filed as active; inconclusive means small, poorly fitted or top-dose-only effect, or effect the other way, or a change in a side signal; inactive means no such curve, though single readings can be large or run the other way; further: % of control where 0% means no effect
Target sequence (Q99816 whole entry, looked up): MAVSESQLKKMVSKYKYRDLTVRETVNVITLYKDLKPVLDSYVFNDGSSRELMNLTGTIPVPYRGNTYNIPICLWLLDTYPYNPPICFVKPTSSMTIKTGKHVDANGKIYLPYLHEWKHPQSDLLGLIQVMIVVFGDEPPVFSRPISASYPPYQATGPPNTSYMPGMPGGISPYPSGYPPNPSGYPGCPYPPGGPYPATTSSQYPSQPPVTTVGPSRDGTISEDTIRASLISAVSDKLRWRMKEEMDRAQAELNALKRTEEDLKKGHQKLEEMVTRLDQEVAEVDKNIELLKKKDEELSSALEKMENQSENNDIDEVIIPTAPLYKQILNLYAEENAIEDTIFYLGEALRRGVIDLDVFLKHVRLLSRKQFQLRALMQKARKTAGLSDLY
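Compounds were pin-transferred onto Tsg101 binding domain (10 uM final) in HEPES pH 7.5 buffer, then FITC-PTAP peptide was added at 50 nM final. After 20 min at RT, polarization reported peptide displacement across a qHTS concentration series.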
VDR inhibitor: inhibitors of human vitamin D receptor; P11473; VDR-SRC2-3 peptide fluorescence polarization, 2 h; Potency, µM, without a hit: max response, negative = inhibition, actives largely listed as inhibitors; 0.93% of 400,000 active; AID 504847; further: on the % scale 0 is the no-effect control and ±100 the full control effect
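After 23 nl compound addition and a short centrifugation, plates sat for 2 hours at ambient temperature; polarization of fluorescence then indicated loss of VDR binding to peptide SRC2-3.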
TbPYK confirm: confirmation of Trypanosoma brucei pyruvate kinase inhibitors; shares compounds with PLK1 PBD inh; 67% of 890 active; Potency, µM (series often up to 76.9 µM), without a hit: top-dose activity change, negative = inhibition, hits mostly inhibitors; recombinant TbPYK, Kinase-Glo ATP luminescence; further: on the % scale 0 is the no-effect control and ±100 the full control effect; nearly all actives have a fitted effect of over 70% in size
TbPYK orthogonal: inhibits T. brucei pyruvate kinase in orthogonal ADP-Glo assay; shares compounds with PLK1 PBD inh; recombinant TbPYK, ADP-Glo luminescence, 60 min; Potency, µM (series often up to 76.9 µM), for inactives: top-dose activity change, negative = inhibition, hits mostly inhibitors; 62% of 890 active; further: on the % scale 0 is the no-effect control and ±100 the full control effect; nearly all actives have a fitted effect of over 75% in size
* = called active by the depositor; ? = inconclusive; . = not tested or not shown; [ ] = another dose, or the depositor's remark. This is a sample that favours compounds with a hit; in the whole collection about 3% have one here. Unless noted, the call rests on the fitted dose curve; in most records, active means well fitted curve in the direction sought with a large enough effect; inconclusive means small, poorly fitted or top-dose-only effect, or another doubt; inactive means no such curve, though single readings can be large; an effect the other way counts as inactive or inconclusive. Potency means the concentration at half of the fitted maximal effect.

SMILES	USP1-UAF1 inh	PLK1 PBD inh	GCN5L2 inh	PTAP TSG101 blk	VDR inhibitor	TbPYK confirm	TbPYK orthogonal
Cc1ccc(/C=C2\C(=O)Nc3ccccc32)o1	-18%	-19%	5%	0%	-22%	?	?
Cc1cccc(NC2=C(NC(=O)c3ccccc3)C(=O)c3ccccc3C2=O)c1	?	?	-9%	-7%	?	14µM*	11µM*
O=C1C=CC(=O)N1c1ccc2c(c1)C(NC(=O)C(F)(F)F)c1ccccc1-2 (stereo unspecified)	-12%	6.7µM*	.	-2%	45µM*	7.9µM*	10µM*
O=C(N/C=C\c1ccccc1)NCc1ccc(Cl)cc1	-11%	-12%	-5%	1%	-12%	.	.
COc1ccc(S(=O)(=O)N2CCCC(C(=O)Nc3cccnc3)C2)cc1Cl (stereo unspecified)	-6%	2.7µM*	-1%	-2%	-17%	-4%	-11%
CCc1nnc(SC(CC)C(=O)Nc2cc(C)ccc2C)c2cc3occc3n12 (stereo unspecified)	-12%	.	-10%	.	0%	.	.
CCN1/C(=C/C(C)=C/c2sc3ccccc3[n+]2CC)Sc2ccccc21	?	14%	-6%	?	-27%	?	-10%
CC(Nc1ccc(N2CCOCC2)cc1)C(=O)N1c2ccccc2CC1C (stereo unspecified)	-8%	0%	-8%	-4%	-11%	3.2µM*	7.1µM*
Cc1c(C(=O)N2CCC(C)CC2)c(S(=O)(=O)Nc2ccc(OC(F)(F)F)cc2)c(C)n1C	-2%	.	1%	.	16%	.	.
CCOC(=O)C1=C(C)N=c2s/c(=C/c3cccc([N+](=O)[O-])c3O)c(=O)n2C1c1cc(OC)c(OC)c(OC)c1 (stereo unspecified)	-18%	27µM*	4%	1%	?	32µM*	?
CCOc1ccc(/C=C/C(=O)c2ccccc2)cc1	?	-5%	-8%	-6%	?	.	.
O=C1S/C(=C/c2ccc(N3CCOCC3)o2)C(=O)N1Cc1c(F)cccc1Cl	?	43%	-13%	?	79µM*	?	40µM*
CCOC(=O)C1CCN(C(c2cccc(F)c2)c2c(O)cc(C)n(Cc3ccco3)c2=O)CC1 (stereo unspecified)	-14%	.	-7%	.	20%	.	.
COCC(C)n1c(COc2ccccc2F)nnc1SCC(=O)Nc1oc(C)c2c(C)n[nH]c(=O)c12 (stereo unspecified)	-19%	-20%	1%	-2%	-4%	20µM*	18µM*
O=S(=O)(/N=S1\CC=CCN1S(=O)(=O)c1ccccc1)c1ccccc1 (stereo unspecified)	?	3.4µM*	.	-7%	.	0.5µM*	1.4µM*
CC(=O)OCCNc1cc(N2CCN(C)CC2)c2noc3c2c1C(=O)c1ccccc1-3	?	20%	-3%	?	?	10µM*	?
CCn1c(=O)cc(C(F)(F)F)[nH]c1=S	-2%	-12%	-24%	0%	-5%	?	35µM*
COc1ccc(S(=O)(=O)N(C(C)=O)c2ccc3oc(=O)sc3c2)cc1	-9%	-27%	-29%	-9%	79µM*	?	16µM*
O=C1S/C(=C\c2ccc(N3CCOCC3)o2)C(=O)N1Cc1c(F)cccc1Cl	4µM*	55%	?	?	?	18µM*	14µM*
Cc1nc(SCc2ccc(O)c([N+](=O)[O-])c2)c([N+](=O)[O-])[nH]1	-5%	-30%	14µM*	-1%	?	?	13µM*
Cc1cc(N=Cc2c(O)ccc3cc(Br)ccc23)no1	-18%	5.3µM*	1%	-3%	-16%	18µM*	7.1µM*
O=S(=O)(c1ccc(S(=O)(=O)N2CCCC2)cc1)N1CCCCC1	-20%	2%	-6%	1%	-14%	.	.
NC(=O)C1CCCN(CCc2ccccc2)C1 (stereo unspecified)	-12%	-4%	?	-6%	10%	.	.
CN(C)c1ccc(/C=N/NC(=O)C2COc3ccccc3O2)o1 (stereo unspecified)	-18%	-15%	-8%	0%	-18%	?	35µM*
Nc1ncnc2c1ncn2[C@H]1O[C@@H](CSCC[C@@H](N)C(=O)O)[C@H](O)[C@@H]1O	.	.	12%	.	1%	.	.
SMILES	USP1-UAF1 inh	PLK1 PBD inh	GCN5L2 inh	PTAP TSG101 blk	VDR inhibitor	TbPYK confirm	TbPYK orthogonal
COc1ccccc1NS(=O)(=O)c1cc(NC(=O)c2cccs2)ccc1N1CCCCC1	-3%	-7%	-14%	-11%	8%	.	.
OCc1ccnc2oc3ccccc3c12	-8%	3%	.	0%	4%	.	.
Cc1nc(Nc2nc3ccccc3o2)nc(C)c1C	-5%	30µM*	-5%	-1%	?	-16%	1%
COc1ccc(-c2nc3ccc(NC(C)=O)cc3c(=O)n2Cc2cccc(Cl)c2)cc1COc1ccc(NC(C)=O)cc1	.	.	.	.	-12%	.	.
COC(=O)c1ccc(NC(=O)CSc2ccccn2)cc1	-12%	-11%	-2%	0%	6%	.	.
O=C(O)/C=C/C(=O)NNC(=O)c1cc(-c2ccccc2)n[nH]1	-15%	30µM*	-15%	-2%	?	?	?
CCOC(=O)c1sc(N/N=C/c2ccccc2)nc1C	-25%	8.4µM*	-17%	-1%	45µM*	14µM*	28µM*
Cc1cc(C)n2c(nc3ccccc32)c1C(=O)NN	-11%	-16%	-13%	-6%	-1%	.	.
CCOc1cc(C2NC(=O)c3c(sc4c3CCN(C)C4)N2)ccc1OC(=O)c1ccc(F)cc1 (stereo unspecified)	-22%	.	-12%	.	1%	.	.
Oc1[nH]c2ccc(Br)cc2c1N=NC(=S)N1CCOCC1	-6%	-18%	-10%	-4%	-8%	0.32µM*	0.45µM*
NC(=O)c1ccc(N2CCN(c3ccc(O)cc3)CC2)c([N+](=O)[O-])c1	-2%	-5%	0%	-2%	-11%	14µM*	?
COC(=O)c1c(N)sc(C(=O)N2CCOCC2)c1C	4%	-19%	2%	-1%	0%	.	.
O=C(Nc1ccc2c(c1)ncn2-c1ccccc1)c1ccco1	-7%	?	-10%	-4%	11%	14µM*	4.5µM*
Cc1ccc2c(c1)NC(=O)C(CC(=O)NCCCN1CCCCC1)O2 (stereo unspecified)	-18%	-7%	-16%	-3%	-2%	.	.
COc1ccc(/C=C/C(=O)c2cccs2)cc1OC	.	.	-34%	.	?	.	.
